Molecules are shown by their SMILES. Records with an inconclusive call do not appear. Activity calls are given as the source filed them. The call rests on the fitted dose curve; in most records, active means well fitted curve in the direction sought with a large enough effect in the repeat runs; inconclusive means weak or mixed curves; inactive means no such curve, though single readings can be large; an effect the other way counts as inactive or inconclusive.

The source of these data is PubChem BioAssay (Tox21).
Further: nearly all actives have a fitted effect of over 40% in size.
On the % scale 0 is the no-effect control and ±100 the full control effect.

One assay addresses Nuclear receptor subfamily 1 group I member 2 (Homo sapiens) (UniProt O75469). Put plainly: CYP3A4 induction through human pregnane X receptor (PXR) by small molecules, qHTS assay (AID 1346984). As to conditions: DPX-2 HepG2 PXR, CYP3A4-luciferin luminescence, 24 h; series mostly up to 46.1 µM; activation: at the top concentration. The essentials:
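Cells (DPX-2; HepG2 with PXR element plus CYP3A4-promoter luciferase) settled 5hr, then were treated 24hr at 37C. A 3hr, 3uM-final Luciferin-IPA step preceded luminescence measurement with One-Glo.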
For `O=Cc1ccco1`, the “activation” value is -3.54% (inactive).

Turning to `COc1ccc(C(CN(C)C)C2(O)CCCCC2)cc1` (stereo unspecified), the “activation” value was -2.61% (inactive).

`Oc1cc(Cl)c(Cl)cc1Cl`: the “activation” value was 7.64% (inactive).

A further assay shares this target. Nature of the assay: Human pregnane X receptor (PXR) activation by small molecules, qHTS assay (AID 1346985). The following applies: DPX-2 HepG2 CYP3A4-luciferase, 24 h; series mostly up to 38.3 µM; activation: at the top concentration. An outline of the steps: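 DPX-2 cells (HepG2 co-transfected with a PXR response element and a CYP3A4-promoter luciferase construct) were seeded at 2,000 per well, rested 5 hr at 37C, then exposed to DMSO-dissolved compounds for 24 hr. Activation was read as luciferase luminescence.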
On the technique in general: qHTS replaces the single test concentration by a dilution series.
In the case of `O=Cc1ccco1`, the “activation” value was 0.846% (inactive).

For the compound `COc1ccc(C(CN(C)C)C2(O)CCCCC2)cc1` (stereo unspecified), the “activation” value is 10% (inactive).

For `Oc1cc(Cl)c(Cl)cc1Cl`, the “activation” value was 1.49% (inactive).
